Data published in the supplement of paper PMC10849652.
The full data set covers some 7,900 targets. This sample favours those with a hit. About 0.6% of all pairs of compound and target were hits.

What follows are targets tested with c1cn2cc(-c3ccc4cn[nH]c4c3)nc(Nc3ccc(N4CCOCC4)cc3)c2n1 [entospletinib] (assay: log2 fold change, soluble protein after heating vs DMSO (PISA); higher = thermal stabilisation; K562 cells, 10 uM, 30 min; active = over 0.2 and 3.5 SD of the protein, either way, in both replicates (recomputed)).
In short: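 Soluble protein was defined as the supernatant after 21,000xg for 90 min. It came from K562 cells at 2×10^6 cells/mL given 10 μM compound for 30 min, heated in aliquots for 3 min across 48°C-58°C, pooled, and extracted in PBS with 0.5% NP-40 at 4°C, and was quantified by TMTpro 16plex LC-MS/MS with equalised channel sums. Thermal stability against control samples, from duplicates, is reported as log2 fold change.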

Sequence of UniProt Q9H1E3 (Q9H1E3 whole entry, looked up): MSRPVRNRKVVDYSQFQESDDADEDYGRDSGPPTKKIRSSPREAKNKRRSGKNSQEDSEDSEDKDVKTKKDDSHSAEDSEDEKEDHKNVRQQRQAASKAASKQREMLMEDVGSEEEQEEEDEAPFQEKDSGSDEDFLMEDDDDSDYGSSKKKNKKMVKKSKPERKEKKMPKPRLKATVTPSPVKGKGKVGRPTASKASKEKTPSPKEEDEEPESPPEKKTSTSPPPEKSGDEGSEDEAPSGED
Sequence of UniProt P55209 (P55209 whole entry, looked up): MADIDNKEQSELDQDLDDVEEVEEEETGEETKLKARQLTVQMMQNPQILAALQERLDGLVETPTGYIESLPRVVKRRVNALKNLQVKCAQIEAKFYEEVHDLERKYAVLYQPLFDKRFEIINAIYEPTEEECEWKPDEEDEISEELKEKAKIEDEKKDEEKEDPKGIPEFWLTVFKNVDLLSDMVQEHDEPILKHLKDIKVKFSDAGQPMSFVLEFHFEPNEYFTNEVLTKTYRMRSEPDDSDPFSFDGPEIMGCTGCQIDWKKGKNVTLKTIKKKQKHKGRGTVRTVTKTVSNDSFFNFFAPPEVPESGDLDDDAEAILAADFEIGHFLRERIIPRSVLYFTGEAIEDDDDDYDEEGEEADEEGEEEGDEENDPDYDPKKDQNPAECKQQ
Sequence of UniProt O00483 (O00483 whole entry, looked up): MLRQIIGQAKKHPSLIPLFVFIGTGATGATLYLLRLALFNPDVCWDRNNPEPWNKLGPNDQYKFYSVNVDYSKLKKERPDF
Sequence of UniProt Q8TEM1 (Q8TEM1 whole entry, looked up): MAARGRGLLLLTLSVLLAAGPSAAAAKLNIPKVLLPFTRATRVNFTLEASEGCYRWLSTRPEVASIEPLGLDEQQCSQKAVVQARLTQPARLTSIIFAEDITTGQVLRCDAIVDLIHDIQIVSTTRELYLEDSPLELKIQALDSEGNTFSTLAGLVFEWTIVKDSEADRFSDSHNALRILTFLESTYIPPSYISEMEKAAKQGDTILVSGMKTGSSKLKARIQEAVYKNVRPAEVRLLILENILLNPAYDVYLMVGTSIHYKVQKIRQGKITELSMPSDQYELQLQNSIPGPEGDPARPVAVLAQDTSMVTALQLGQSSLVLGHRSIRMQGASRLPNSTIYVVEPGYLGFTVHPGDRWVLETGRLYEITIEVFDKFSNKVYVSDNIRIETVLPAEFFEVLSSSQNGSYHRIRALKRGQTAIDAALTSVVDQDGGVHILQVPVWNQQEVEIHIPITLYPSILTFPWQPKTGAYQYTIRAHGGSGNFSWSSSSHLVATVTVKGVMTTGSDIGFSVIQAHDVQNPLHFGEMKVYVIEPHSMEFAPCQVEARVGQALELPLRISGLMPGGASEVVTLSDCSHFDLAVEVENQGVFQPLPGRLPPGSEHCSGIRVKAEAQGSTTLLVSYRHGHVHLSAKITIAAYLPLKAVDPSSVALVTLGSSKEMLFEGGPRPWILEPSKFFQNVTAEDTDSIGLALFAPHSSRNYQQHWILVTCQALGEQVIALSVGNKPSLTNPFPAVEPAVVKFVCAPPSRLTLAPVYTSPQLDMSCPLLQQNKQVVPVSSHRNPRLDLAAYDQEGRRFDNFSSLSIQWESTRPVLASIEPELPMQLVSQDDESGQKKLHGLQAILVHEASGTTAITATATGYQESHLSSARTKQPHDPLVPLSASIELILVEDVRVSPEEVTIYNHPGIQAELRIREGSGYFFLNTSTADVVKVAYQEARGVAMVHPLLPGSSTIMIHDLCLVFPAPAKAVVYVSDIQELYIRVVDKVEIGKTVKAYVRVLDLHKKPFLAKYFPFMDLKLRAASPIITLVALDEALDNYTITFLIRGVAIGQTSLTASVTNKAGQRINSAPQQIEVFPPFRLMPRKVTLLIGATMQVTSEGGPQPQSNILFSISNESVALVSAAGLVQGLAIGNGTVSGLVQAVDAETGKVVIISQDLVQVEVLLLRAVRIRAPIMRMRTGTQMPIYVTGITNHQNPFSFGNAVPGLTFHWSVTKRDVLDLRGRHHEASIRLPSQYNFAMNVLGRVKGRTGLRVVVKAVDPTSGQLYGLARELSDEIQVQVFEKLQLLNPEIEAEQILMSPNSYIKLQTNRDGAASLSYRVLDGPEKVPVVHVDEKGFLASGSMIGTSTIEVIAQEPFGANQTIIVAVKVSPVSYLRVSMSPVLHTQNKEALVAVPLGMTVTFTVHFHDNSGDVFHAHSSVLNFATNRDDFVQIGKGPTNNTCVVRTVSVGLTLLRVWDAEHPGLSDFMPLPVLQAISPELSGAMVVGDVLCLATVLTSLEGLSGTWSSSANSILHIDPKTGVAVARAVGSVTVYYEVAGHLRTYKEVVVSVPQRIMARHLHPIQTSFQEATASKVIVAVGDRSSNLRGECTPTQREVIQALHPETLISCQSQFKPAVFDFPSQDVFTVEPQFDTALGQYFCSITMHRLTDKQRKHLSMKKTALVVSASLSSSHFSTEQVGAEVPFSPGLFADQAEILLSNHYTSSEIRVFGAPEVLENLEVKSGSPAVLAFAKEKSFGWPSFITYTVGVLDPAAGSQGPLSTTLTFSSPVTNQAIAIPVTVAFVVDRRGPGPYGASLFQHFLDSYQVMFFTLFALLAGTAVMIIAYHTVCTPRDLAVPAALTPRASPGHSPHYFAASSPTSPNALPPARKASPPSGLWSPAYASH
Sequence of MTHFD1, A0A384N5Y3 (A0A384N5Y3 whole entry, looked up): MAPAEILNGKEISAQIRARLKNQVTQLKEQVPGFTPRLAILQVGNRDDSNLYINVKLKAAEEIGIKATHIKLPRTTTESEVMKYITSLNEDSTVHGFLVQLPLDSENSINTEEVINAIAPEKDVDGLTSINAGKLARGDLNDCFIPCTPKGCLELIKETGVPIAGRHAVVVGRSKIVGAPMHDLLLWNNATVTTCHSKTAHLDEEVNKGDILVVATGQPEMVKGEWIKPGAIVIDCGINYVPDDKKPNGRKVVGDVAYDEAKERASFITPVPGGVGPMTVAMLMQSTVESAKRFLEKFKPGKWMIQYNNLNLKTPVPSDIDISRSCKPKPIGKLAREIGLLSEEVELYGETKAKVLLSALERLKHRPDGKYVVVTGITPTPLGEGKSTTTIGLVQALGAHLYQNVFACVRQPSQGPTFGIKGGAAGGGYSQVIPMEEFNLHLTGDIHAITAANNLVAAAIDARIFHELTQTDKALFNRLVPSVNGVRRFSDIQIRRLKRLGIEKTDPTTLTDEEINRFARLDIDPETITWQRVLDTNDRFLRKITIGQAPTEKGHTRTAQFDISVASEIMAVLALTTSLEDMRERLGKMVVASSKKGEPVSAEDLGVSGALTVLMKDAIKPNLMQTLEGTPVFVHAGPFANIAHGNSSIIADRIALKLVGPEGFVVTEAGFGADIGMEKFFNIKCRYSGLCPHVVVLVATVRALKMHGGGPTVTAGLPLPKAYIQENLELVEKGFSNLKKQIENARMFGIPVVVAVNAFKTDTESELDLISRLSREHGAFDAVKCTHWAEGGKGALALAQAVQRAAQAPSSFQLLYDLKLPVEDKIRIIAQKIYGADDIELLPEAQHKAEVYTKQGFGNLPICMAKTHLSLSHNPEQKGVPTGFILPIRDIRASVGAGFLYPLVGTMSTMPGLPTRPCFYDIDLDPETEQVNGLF
Sequence of UniProt P22059 (P22059 whole entry, looked up): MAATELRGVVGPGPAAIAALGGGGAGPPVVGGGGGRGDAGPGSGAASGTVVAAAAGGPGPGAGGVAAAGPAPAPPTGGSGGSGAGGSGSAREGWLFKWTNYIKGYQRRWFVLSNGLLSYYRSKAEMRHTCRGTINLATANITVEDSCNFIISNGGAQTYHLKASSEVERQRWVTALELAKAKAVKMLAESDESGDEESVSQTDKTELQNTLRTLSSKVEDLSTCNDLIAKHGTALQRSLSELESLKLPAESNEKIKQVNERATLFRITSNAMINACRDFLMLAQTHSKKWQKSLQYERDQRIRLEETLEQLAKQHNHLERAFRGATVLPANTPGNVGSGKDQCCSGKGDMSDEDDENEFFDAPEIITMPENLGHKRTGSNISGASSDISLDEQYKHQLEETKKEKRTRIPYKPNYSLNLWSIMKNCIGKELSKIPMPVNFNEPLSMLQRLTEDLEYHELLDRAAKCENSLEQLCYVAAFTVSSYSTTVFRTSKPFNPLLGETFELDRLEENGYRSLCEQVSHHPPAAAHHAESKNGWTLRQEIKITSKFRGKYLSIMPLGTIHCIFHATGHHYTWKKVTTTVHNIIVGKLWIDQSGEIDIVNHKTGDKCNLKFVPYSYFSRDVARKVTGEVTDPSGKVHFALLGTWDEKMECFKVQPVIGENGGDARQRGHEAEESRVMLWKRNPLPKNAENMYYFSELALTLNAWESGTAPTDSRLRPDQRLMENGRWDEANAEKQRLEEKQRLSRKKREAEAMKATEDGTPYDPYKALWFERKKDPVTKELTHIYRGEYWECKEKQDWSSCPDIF
Sequence of UniProt O14524 (O14524 whole entry, looked up): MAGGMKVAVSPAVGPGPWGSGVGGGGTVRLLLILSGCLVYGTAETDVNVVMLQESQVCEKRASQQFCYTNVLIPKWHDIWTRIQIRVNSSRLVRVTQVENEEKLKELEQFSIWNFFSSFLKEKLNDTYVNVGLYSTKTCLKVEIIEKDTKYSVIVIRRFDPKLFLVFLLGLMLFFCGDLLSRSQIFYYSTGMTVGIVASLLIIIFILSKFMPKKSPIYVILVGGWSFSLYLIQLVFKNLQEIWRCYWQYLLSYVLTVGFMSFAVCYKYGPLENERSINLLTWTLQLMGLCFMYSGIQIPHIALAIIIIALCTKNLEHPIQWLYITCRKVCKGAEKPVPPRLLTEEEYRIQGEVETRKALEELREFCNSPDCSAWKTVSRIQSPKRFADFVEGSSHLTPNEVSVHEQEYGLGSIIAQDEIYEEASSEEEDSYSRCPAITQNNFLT
Sequence of UniProt P56556 (P56556 whole entry, looked up): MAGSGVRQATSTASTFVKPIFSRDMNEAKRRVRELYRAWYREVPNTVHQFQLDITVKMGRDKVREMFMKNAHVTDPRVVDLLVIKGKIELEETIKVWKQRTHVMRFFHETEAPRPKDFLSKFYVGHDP
Sequence of UniProt Q69YL0 (Q69YL0 whole entry, looked up): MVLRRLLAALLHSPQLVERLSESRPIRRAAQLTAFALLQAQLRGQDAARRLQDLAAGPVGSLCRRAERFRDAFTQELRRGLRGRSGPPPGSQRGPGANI

log2 fold change, inactive:
MRPS21 (UniProt P82921) -0.031
NAA11 (UniProt Q9BSU3) -0.041
NEDD4 isoform 4 (UniProt P46934) -0.007
MTHFD1, A0A384N5Y3 0.051
NUP210 (UniProt Q8TEM1) -0.125
OAT (UniProt P04181) -0.012
NDUFA7 (UniProt O95182) 0.027
NAP1L1 (UniProt B7Z9C2) -0.081
NUDT1 (UniProt P36639) 0.018
MON2 isoform 5 (UniProt Q7Z3U7) 0.014
NA, A0A0B4J2A0 0.021
NIPSNAP2 (UniProt O75323) 0.092
NDUFB7 (UniProt P17568) -0.074
NHLRC2 (UniProt Q8NBF2) 0.097
NBN (UniProt O60934) 0.009
NCBP2AS2 (UniProt Q69YL0) -0.017
NFATC3 (UniProt Q12968) 0.153
NDUFA4 (UniProt O00483) 0.025
NUCKS1 (UniProt Q9H1E3) -0.02
MXRA7 (UniProt P84157) -0.008
MRPS35 (UniProt P82673) 0.036
NUP85 (UniProt Q9BW27) 0.005
NUMA1 (UniProt Q14980) 0.049
OSBP (UniProt P22059) -0.013
NDUFB1 (UniProt O75438) 0.017
NSUN2 (UniProt Q08J23) 0.011
NDUFA6 (UniProt P56556) -0.041
OXSR1 (UniProt O95747) -0.058
PAFAH1B2 (UniProt P68402) 0.022
OPHN1 (UniProt O60890) -0.014
NEDD4L (UniProt Q96PU5) 0.046
NEMP1 (UniProt O14524) -0.121
NAP1L1 (UniProt P55209) 0.028
NCKAP1 isoform 2 (UniProt Q9Y2A7) -0.041
NDUFA12 (UniProt Q9UI09) -0.025
